# aSyn 5UTR act = Activators via SNCA 5'UTR binding, MLPCN. 300,000 compounds, 7.1% hits. alpha-synuclein 5'UTR reporter, activators screen. activity score, % (tested at 7.5 µM), hits read low; in the data active means activity score below about -60%
# Active calls of the source: *. Not all results are given here.
SMILES,aSyn 5UTR act
O=C(NC(=S)Nc1ccc(CN2CCCCC2)cc1)c1cc2ccccc2o1,-68.5*
C[C@@H](C(=O)Nc1ccc2c(c1)OCCO2)n1nnc2ccccc2c1=O,-89.5*
NC(=O)CSc1nc(C2CC2)nc2sc3c(c12)CCCC3,-108.8*
Cn1c(SCC(=O)NCC2CCCO2)ncc(C(=O)Nc2ccc(Cl)cc2)c1=O (stereo not drawn),-71.8*
CCCC(=O)Nc1nnc(/C=C/c2ccc(OC)cc2)s1,-106.6*
CC(C)(C)c1ccc(-c2nnc(N)s2)cc1,-65.0*
CC(CC(=O)NCc1ccccc1)C1CCCO1 (stereo not drawn),-62.0*
Cc1cc(N/N=C/c2ccc(O)cc2O)nc(-n2nc(C)cc2C)n1,71.8
Cc1cc(O)ccc1Nc1nc(-c2cccs2)cs1,-101.4*
CC(C)C(OC(=O)c1ccccc1)c1nccc2ccccc12 (stereo not drawn),-115.9*
Oc1ccc(Nc2nc(-c3ccc4ccccc4c3)cs2)cc1,-210.0*
CC(=O)c1c(C)oc2ccc(N(C(C)=O)S(=O)(=O)c3ccc(Cl)c([N+](=O)[O-])c3)cc12,111.5
Brc1ccc(OCc2nc3ccccc3[nH]2)cc1,-213.6*
O=C(Nc1ncc([N+](=O)[O-])s1)c1ccco1,-98.1*
COc1ccc(C(=O)N=C2CCC(C#N)=C3c4cc(OC)c(OC)cc4CCN23)cc1,54.6
CCNc1oc(COc2cccc(C)c2)nc1C#N,-94.9*
O=C(Nc1cccc(O)c1)c1ccc(Br)cc1,-181.2*
Cc1ccc2oc(-c3ccc(NC(=O)c4ccc5c(c4)OCO5)cc3)nc2c1,-104.9*
Cc1cc(C)c2nc(NCc3ccccc3O)sc2c1,-117.5*
COc1ccc(/C=C/C(=O)Nc2ccccc2C)cc1S(=O)(=O)N1CCOCC1,-86.7*
CCOC(=O)c1c(C)[nH]c(C=O)c1Cc1cccc(Cl)c1,53.5
COc1ccccc1C(=O)N/N=C/c1ccc2c(c1)OCO2,-173.4*
CCOC(=O)c1ccc(N2Cc3ccccc3C2)cc1O,-121.7*
CCOc1ccc(-c2nnc(SCC(=O)N3CCOCC3)o2)cc1,-113.3*
COc1cc(C2CC(=O)Nc3n[nH]c(-c4ccccc4)c32)cc(OC)c1OC (stereo not drawn),-120.0*
SMILES,aSyn 5UTR act
Clc1cccc(Cl)c1CSc1cc2c(nn1)-c1ccccc1CC2,-83.0*
COc1cccc(N2CCN(c3ncnc4c3[nH]c3ccccc34)CC2C)c1 (stereo not drawn),-73.5*
O=C(Nc1cc2nn(-c3ccccc3)nc2cc1Cl)c1ccco1,-128.8*
O=C(Nc1ccc2c(c1)OCO2)c1ccccc1,-119.8*
CCN1CCN(c2cc(C)c3cc(NC(=O)c4cccc(OC)c4)ccc3n2)CC1,-124.4*
CC(=O)Nc1ccc(NC(=O)/C(Cl)=C/c2ccccc2)cc1,-117.5*
Cc1ccc(-n2ncc3c(SCC(=O)NNC(=O)c4ccco4)ncnc32)cc1,-105.6*
CCCc1cc(C(=O)NCc2cccs2)no1,-140.7*
O=C(Nc1ccc(CN2CCOCC2)cc1)c1ccco1,-68.8*
O=C(Nc1cccc(Cl)c1)c1ccc2c(=O)n3c(nc2c1)CCCCC3,-216.7*
Cc1cc(N2CCN(C)CC2)ccc1NC(=O)c1c2c(nc3ccccc13)CCN(Cc1ccccc1)C2,91.6
COc1ccc2cc(CN(CC3CCCO3)S(=O)(=O)c3ccc(C(C)=O)cc3)c(=O)[nH]c2c1 (stereo not drawn),-77.9*
O=C(Nc1ccc2c(c1)OCCO2)c1cccc(Cl)c1,-225.2*
CCCc1cc(C(=O)Nc2cccc([N+](=O)[O-])c2)cs1,-105.2*
Cc1ccc(N=C2c3ccccc3C(=O)C2[N+](=O)[O-])cc1C (stereo not drawn),-109.7*
O=C(Nc1ccc2c(c1)OCO2)C1COc2ccccc2O1 (stereo not drawn),-177.1*
Cc1ccn2c(C(=O)CSc3ccccc3)c(C)nc2c1,-64.7*
O=C(NC1CCCCC1)c1ccc2c(c1)OCO2,-93.3*
CCCCNC(=O)c1ccc(Cn2c(=S)[nH]c3c([nH]c4ccc(OC)cc43)c2=O)cc1,105.1
O=C(Nc1ccc(N=Nc2ccccc2)cc1)c1ccccc1Cl,-170.1*
Cc1cc(CNC(=O)c2ccc3nc(Cc4ccccc4F)oc3c2)nn1C,-134.6*
COc1ccc(-c2cn3cccnc3n2)cc1F,-107.7*
O=C(N/N=C/c1cnc2ccccc2n1)c1cccc(F)c1,-120.3*
COc1ccccc1C(=O)Nc1ccc2oc(-c3ccc(F)cc3)nc2c1,-201.4*
Cc1ccccc1C(=O)NC(=S)Nc1ncccn1,-66.2*
SMILES,aSyn 5UTR act
Cc1ccc2nc(-c3ccc(NC(=S)NCCC(C)C)cc3)sc2c1,-192.4*
O=C(COC(=O)/C=C/c1ccccc1[N+](=O)[O-])Nc1ccc(OCc2ccccc2)cc1,-121.9*
CC(/C=N\NC(=O)c1cc(C)oc1C)=C\c1ccccc1,-118.8*
Nc1nc(NC(=O)c2ccccc2)nn1-c1ccccc1,-71.2*
CCOC(=O)C1CCN(Cc2c(O)ccc3ccccc23)CC1,-107.6*
Nc1ccccc1C(=O)Nc1ccc(Cl)cc1Cl,-119.6*
O=C(Nc1ccc2c(c1)OCO2)c1cccs1,-175.9*
O=c1c(/C=C(\O)c2ccccc2)nc2ccccc2n1-c1ccccc1,-127.0*
Cc1ccc(-n2nc3ccc(N)cc3n2)c(C)c1,65.9
O=C(Nc1ccc(-c2nc3cccnc3s2)cc1)c1ccc(Br)o1,-159.2*
Nc1ccccc1C(=O)Nc1nccs1,-103.0*
Cc1ccc(Cn2c(O)c(N=NC(=S)Nc3ccccc3F)c3cc(S(=O)(=O)N4CCOCC4)ccc32)cc1,66.2
O=C(NC(=S)NC1CCCCC1)c1ccccc1,-95.1*
Cc1ccc(NC(=O)C(C)N=C2NS(=O)(=O)c3ccccc32)cc1F (stereo not drawn),-95.7*
CCSc1nnc2ccc(-c3ccc(OC)c(OC)c3)nn12,61.7
Cn1cnnc1SCC(=O)c1ccc2c(c1)CCCC2,-71.2*
